# Experimental data as given in the supplement of paper PMC11417369.
# Whole data set: some 25,000 sequences, median “ln(normalized median fluorescence intensity)” near 9.7, cut for the highest 2% near 11. Many of the other results were omitted from the sample, so the highest values are more common in it than they were.
# Tested on: PfAP2-HC AP2 domain (GST-tagged)
# Test: gcPBM binding intensity (ln(normalized median fluorescence intensity)); higher = stronger DNA binding
# In short: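 After 1 h on an Agilent 4 × 180k array of primer-extended double-stranded 36-bp intergenic genomic probes and negative controls, bound GST-tagged P. falciparum DNA-binding domains were detected with Alexa488 anti-GST antibody and scanned at 488 nm. The domains had been expressed in E. coli, and binding took place in 1× PBS with 1% milk, 0.2 mg/ml BSA, 0.5% salmon testes DNA and 0.03% Triton X-100. Binding intensity is the highest Masliner-normalised natural-log median intensity across replicate spots of either probe orientation.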
row,Sequence,gcPBM binding intensity (ln)
1,TAACATATCTTTAATACACACTTAAAAAAGTACTTA [CACACA_site4532],9.41
2,AAAAAAAAAAAATACACACAAACACAAATTAAATAA [CACACA_site3809],10.3
3,ATAGAATAAATTTTGTCATTTATTCCTTATATATAA [GTGCAC_negctrl_site227],9.56
4,ACAAAATAAAAACACACACACAAACACAAAAAAATA [CACACA_site3390],11.4
5,AGTATACACAGACACACACACACATATATATATATA [CACACA_site8510],10.9
6,CAAAAGAAGGTAAACACACACACACCCATACAAAAA [CACACA_site3765],10.7
7,ATATATCTACAAATATGTACACACACACATATATAT [XGTACX_site1075],11.1
8,ATAGCATATATTTTTTGTACATATGTTATATATATA [XGTACX_site2184],9.66
9,AATATAATATATATTAGTACATATATATATATATAT [XGTACX_site870],9.58
10,CAGCTCTTAAGAATTACACACATATACACATATATA [CACACA_site7524],9.95
11,ATATAGATCAGACACACACACATGTTTTAAAACTAT [CACACA_site6186],10.9
12,CATACACATAGACACACACACATATATACCTATATA [CACACA_site6644],10.8
13,TTGTAGGTAAATATGTGTACGCATTATTATTCTTAA [XGTACX_site216],9.58
14,AAATTACAAATACAAACACACAAATGTTTTTCATTC [CACACA_site3552],9.77
15,TCATAGTATAAACACACACACACACCCATATATATA [CACACA_site8512],11
16,CATATAAAAATATGCACACACAGGAATACAAACATA [CACACA_site684],10.3
17,TATACACCCGGACACACACACATATATATATATATA [CACACA_site5030],10.3
18,AAAAAAAAAAAGAAGGAAACATTTGACCAAAAATAT [GTGCAC_negctrl_site404],9.58
19,ATTGCATTTGTAGATAATACAATATGGATTGTTATA [CACACA_negctrl_site1749],9.44
20,ATAAATATAACATATTGTACCCTTAAAAAGGAACAA [XGTACX_site352],9.5
21,AAAAAAAAAAAAATGTGTACATACATATATTTATAT [XGTACX_site3076],9.74

row,Sequence,gcPBM binding intensity (ln)
1,AATATAATATAATGCACACATAAAAAAAAAATCAAA [CACACA_site122],9.89
2,TCATTTTATTTTTTCACACACACATCTATATTTATA [CACACA_site7547],10.2
3,AATACATAATAACATGTACACACATTCTTCTATAAA [CACACA_site9344],9.82
4,AAATTGTCAAAACACGCACACACATATACATAATAA [CACACA_site1743],10.9
5,AAACTATTCACTATAATACATTAGAAGTGAATAAAA [TGCATGCA_negctrl_site498],9.64
6,TAAATATATGCATATACACACAACAAAAAAATATAT [CACACA_site2341],10.1
7,AAAAAATTATATAAATGTACATTTTGGCTAGACATG [XGTACX_site5977],9.71
8,ACATCAAGCAGACACACACACACACGCACACGCACA [CACACA_site6309],11.2
9,CACAGACACGGACACACACACATATATATATATATA [CACACA_site5248],10.4
10,ATATATTTATATATTACACACAATATTGTAGACATA [CACACA_site4669],9.74
11,AATGTACACCCACCCACACACAAACAAATATATATA [CACACA_site5521],10.3
12,TATAAATAAAAACACACACACACATATATATATATA [CACACA_site2268],10.7
13,CCCCTCGAAATAATTTGTACGAATATATTGTCTGTA [XGTACX_site8308],9.68
14,ATATGTTTTGTTTACGTGCACTGCTTTGTTTATATA [GTGCAC_site9622],10.5
15,TATTTATAAAAAAATACATGCATTTTTTTTTTTTTT [TGCATGCA_site65],9.36
16,CACGCATACGGACACACACACACACCGATATATATA [CACACA_site4521],11
17,CTTTCGGTTGGAGAGGTGCGCTTCTCCTTTATAATA,9.61
18,TATAAGAGAATATATACACACAAAAATAAATACAGT [CACACA_site5000],10.9
19,GTTACACCAACAAACACACACACACCCACCCACAAA [CACACA_site2427],10.6
20,AATGGAAAAATAGGCACACACACATATATACATATA [CACACA_site1298],10.6
21,AAAGATAAAAAAAGTACACACACACCGATATATATA [CACACA_site9006],10.6

row,Sequence,gcPBM binding intensity (ln)
1,TTATAGAGCTTATTCACACATACATATGTATTTATA [CACACA_site5775],9.87
2,TGTACATATATATAATATATATATCATCATATTTTC [CACACA_negctrl_site1750],9.69
3,AAAAGATAATTATGCACACACACACCCCCACCCAAC [CACACA_site2570],10.9
4,AACAAAAAAACAAACACACACACACGCATATTTATA [CACACA_site7680],11.2
5,TGTATATTTGATTCATGTACATATTTTATTTTAACT [XGTACX_site5169],9.72
6,AGTATACATATATATACACACACACCGATATATATA [CACACA_site8357],10.4
7,TATTTTTCTTTTTAAAAATATATCACATGAACATTA [XGTACX_negctrl_site183],9.39
8,TACATACATACATACACACACACATCTATATTTATA [CACACA_site6171],10.6
9,TTTATTTATTAATACACACACACACCCAGACAAAAT [CACACA_site4292],11.3
10,TTAAAGCACCCATGCACACACACAAAGGAAAAGAAA [CACACA_site233],10.2
11,AATAAATTGGTATGTTGTACAAAGTAACCATCGATT [XGTACX_site2823],9.75
12,AAATAATATAAACATACACACACACCGATATATATA [CACACA_site8945],10.7
13,CGAAAGAAAAAAAGCACACACAGTTTTGAGCAATGA [CACACA_site2109],10.1
14,CACCCACCCACATACACACACATACACATATATATA [CACACA_site1722],10.3
15,ATTACTAAAAAATATAAACACACATATATTTTACAT [CACACA_site8633],9.88
16,CTAAAATACGAACACACACACACATATAAATAAATA [CACACA_site7872],11.2
17,ATATATCTATATGTGTGTACATATAAGTATTTATAT [XGTACX_site5333],9.87
18,TTAAAAAATCACAACACACACACACGCAAAAAAAAA [CACACA_site6793],10.8
19,CATACACGCGGACACACACACACACGCATATATAAC [CACACA_site6427],11.2
